Reference: PubChem BioAssay AID1508600 (Functional Genomics Laboratory (NCATS/FGL), 2020)
About 3,700 (7%) of roughly 53,000 sequences were called active.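 Rule for the calls: active = gene knockdowns whose robust z-score for IL-1 alpha signal is at least 2 or at most -2, so actives lie on both sides; inactive = the rest.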 This excerpt belongs to a sample that is enriched for actives.

Test: Components of the Cytosolic LPS Sensing Pathway: Gene Identification via Genome-wide siRNA Screen;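 note: robust z of the log signal after scaling to non-targeting control siRNA wells of the plate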
Settings: RAW264.7 macrophages, IL-1a HTRF, actives lie on both sides, screened at 100 nM (by protocol), cells primed 5 h with Pam3CSK4 first
How it was run: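 IL-1a HTRF of supernatants after 24 hour LipidA transfection of Pam3CSK4-primed (5 hours) RAW264.7 cells, 48h post-siRNA transfection (100 nM). Scores: percent of plate negative-control median, then log-based robust z-score.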

| Sequence | z-score |
| --- | --- |
| GGCUGAGAACAAUAUGUAUTT against Ccdc80 | 0.323 (inactive) |
| GGCUAAAACAAGUGAAUGGTT against Gli3 | -0.619 (inactive) |
| GGUCUUCUUUGAUGUGAGGTT against Ppic | -0.832 (inactive) |
| GGAUUAGAGAAAUAGGGCUTT against Apol10a | -2.09 (active) |
| GGGCUUUGAUCAGUUCUACTT against Hoxd11 | 1.88 (inactive) |
| GGCAACAAAUCAAAGCAGCTT against Anxa7 | 1.4 (inactive) |
| GCCUCAUCGUCAUCGCCAATT against Gpbar1 | -0.897 (inactive) |
| GGUCCUCUAAAGAAUAAAGTT against Cela3b | 0.541 (inactive) |
| CGAAGUUCCUGGAAAAUAUTT against Tbc1d7 | -0.924 (inactive) |
| CCAGUAGAAAGAAUCCAGATT against Gm128 | 0.0855 (inactive) |
| GGGAAUACAUUUUAUCUUCTT against Cpox | -0.16 (inactive) |
| GGAUGUGAUUGAUAUUGAATT against Cul7 | 1.63 (inactive) |
| GGCCUGCUACUUUUGAUGCTT against Olfr166 | 0.0524 (inactive) |
| GGUAUAGCGGUGCAUGUCATT against Bmp8a | -0.823 (inactive) |
| GCAUUAAAAACCCUUUUUGTT against B230354K17Rik | 1.68 (inactive) |
| CCUAAAAGACUUCAUCCGUTT against Kcnh8 | 2.32 (active) |
| GGAACACCAUGAAGAAGACTT against Gabarap | -0.147 (inactive) |
| GGCCUAAUUUCCUCUAAUATT against Padi1 | 0.452 (inactive) |
| GACACUGUCAAAUUAUGGATT against Vmn1r74 | -0.581 (inactive) |
| GGCUGGAGAAGUAAUGAUATT against Sp100 | 0.62 (inactive) |
| CCCACAUCAUUGAGAUUCUTT against Olfr1508 | -1.25 (inactive) |
| CGGACAAAGGACGAGUGUUTT against Fn3krp | 3.02 (active) |

| Sequence | z-score |
| --- | --- |
| GGCUUACCUGGUCUACUCCTT against Wnt8b | -0.95 (inactive) |
| GCCAAAAAGUGUGUGUUGGTT against Olfr731 | 0.0799 (inactive) |
| CGCACAGAGAAUAAGGGAATT against Tcta | 0.843 (inactive) |
| GGCAGAUUACUCUGAAUGATT against Prdx4 | 0.326 (inactive) |
| GGAUUUGUAAAUUACCUGGTT against Clec4d | 0.544 (inactive) |
| GGCCAGAACCACCAAAGAATT against Zc2hc1a | -0.753 (inactive) |
| GGUUGUUACCUUACUGUACTT against Olfr532 | 0.952 (inactive) |
| GGCUUUGGCGAUAAGACAUTT against Glud1 | 2.29 (active) |
| GGUUCAUGAUGGAUGACAUTT against Bmerb1 | -1.96 (inactive) |
| CCUCAGGAUACAGACCCACTT against Frg2f1 | -0.35 (inactive) |
| GAAAUUCUUCCAGUGGAAGTT against Lrp2bp | 0.958 (inactive) |
| GGCCCAAACCUUAAAGUCCTT against Smyd4 | -0.194 (inactive) |
| CCCUCAACCUCCAACCACATT against Ceacam1 | -2.15 (active) |
| GGGUGACAGGUUGAUCUCATT against Tcn2 | -2.11 (active) |
| GGAGGUCCAUGUCCUGCUUTT against Mesp2 | 0.336 (inactive) |
| GGCCCAUAUUUUAUUACCGTT against Galns | -1.84 (inactive) |
| GGCUUUUGAGAAUUCAUUCTT against Kcna5 | 2.75 (active) |
| GCCGAUACUUGAGCCAGUUTT against Srd5a1 | 0.477 (inactive) |
| CCAUCCUAAGCAGAGUCACTT against Frg2f1 | -0.446 (inactive) |
| GCCAUGCAUCUGGAUUUACTT against Nat1 | 1.19 (inactive) |
| GGAGAAGAAAAAGAAGGACTT against Pak1 | -0.932 (inactive) |
| GGUAUAGUUAAAGUGAGAGTT against Sp8 | -0.883 (inactive) |

| Sequence | z-score |
| --- | --- |
| GGAGAACAGUCUUGAGAAATT against Crisp3 | -0.712 (inactive) |
| CCUGGAUACCUUCAACUAUTT against Galnt14 | -0.209 (inactive) |
| GGCUUAGUAUGUUGUAUUCTT against Fam241b | 0.189 (inactive) |
| GCUGUUCGUGAGGAUAACCTT against Yipf1 | 1.2 (inactive) |
| GGCUUGUACUACCAUGACATT against Rasgef1b | -2.76 (active) |
| GCCACUAUCUGGAUAAGGATT against Ftl1 | -3.54 (active) |
| GGAGCAAUUGAGAAAGAAGTT against Moap1 | 0.508 (inactive) |
| GGAGGUGAACAGAUCUCACTT against Fubp1 | 0.391 (inactive) |
| GGAGAAAGAUGGCAUAAUGTT against Slitrk6 | -0.595 (inactive) |
| GGUGAUGGUGUAAAAUACATT against Dab2 | 4.98 (active) |
| GGUGAUGCAAGAAGAAAUUTT against Aldh3a2 | 0.169 (inactive) |
| GGACCGCUACUAUUCAGGATT against Myh10 | 0.93 (inactive) |
| GGCGGAGUAGACUUCAUAUTT against Olfr593 | 0.363 (inactive) |
| CCAGAAACUAGCCUACUACTT against Vgll2 | 0.395 (inactive) |
| CCUUUUUUAUAUCCACUCATT against Bahcc1 | 1.22 (inactive) |
| GGAAGCUGUCUUCAAGUCCTT against Phf7 | -1.3 (inactive) |
| GGAGAGAAAAAGUAAUAUCTT against Fgf1 | 0.843 (inactive) |
| GGACAAAAUCACCUCACUUTT against Olfr1135 | -3.29 (active) |
| GGUUCAAGUGCAUUGCUUCTT against Rab34 | 0.979 (inactive) |
| GCUUCCCUGCCGUGAUGAUTT against Git1 | -1.15 (inactive) |
| GGAGAAGGACCAUCUAAAGTT against Cmah | 0.901 (inactive) |
| GGCUCAAGUAUGAGAAUGATT against Krt15 | -0.859 (inactive) |

| Sequence | z-score |
| --- | --- |
| GUUGAGUGGCUGUGAUAUATT against Nms | -0.00159 (inactive) |
| GGGUUAUGGACACUACCCATT against Tnk1 | -1.84 (inactive) |
| GGCUUUAGCAGAUGAGCGATT against Sptbn4 | -0.0568 (inactive) |
| GCGGCUCUUACGAGGUUUATT against Upk3a | 0.024 (inactive) |
| CCUUUCAAGGAGAUAUAAUTT against Gcm2 | 0.65 (inactive) |
| GGUUUUAUUAACUCUGUGATT against Olfr1013 | 0.453 (inactive) |
| GGCAACAGCAUCCUACUCUTT against Olfr652 | -2.12 (active) |
| GGGAGUAGAGAUCAAAGGCTT against Cfb | -0.0723 (inactive) |
| GCAAGGAAGGAUAUUACACTT against Mmp24 | 1.34 (inactive) |
| GGACGAUAGGACCCAAAGGTT against Sh3tc1 | 0.668 (inactive) |
| CCAACUAAGUGAAAUUCCATT against Aspn | -1.26 (inactive) |
| CCUGAUCUAAUCCUAAAUGTT against Pgr | -0.171 (inactive) |
| GCCCAAAAAUACUGGAUAUTT against Atp6ap2 | -2 (inactive) |
| GGAACUGCUCGACAAAGCUTT against Primpol | -2.53 (active) |
| GGGCAAUGAUUUCGCCUUCTT against Ninj1 | 0.337 (inactive) |
| GCUGUUUUCUUUCCAUUUCTT against Olfr981 | -1.1 (inactive) |
| CGUCCCUAGUAUAAAAAGATT against Cxxc5 | -0.273 (inactive) |
| GGCAUUUGAGUGGACUGUUTT against Hirip3 | 0.421 (inactive) |
| CGCGGAGUUUCGAAGUGUCTT against Drd4 | 3.64 (active) |
| GGCCAGACCUUUGUGAAUGTT against Ctse | -1.96 (inactive) |
| GGUAAAGUUGCUUAAUUAGTT against Msl3l2 | 0.944 (inactive) |
| GGCAACUGAAAUGUUUGUUTT against Rap2c | 2.14 (active) |

| Sequence | z-score |
| --- | --- |
| GGCCAUACACCUGUGACAUTT against Osr2 | 1.37 (inactive) |
| GCUGAUGAACGAAUACAACTT against Kcnk5 | 1.25 (inactive) |
| GGGAGAAUCGAACUAUAAATT against Raver1 | -0.477 (inactive) |
| GGUGGACUUAUAUGGUUUUTT against St3gal1 | 0.408 (inactive) |
| GGCCAUUAACCAGUCUAUCTT against Cdhr5 | 0.977 (inactive) |
| GCAACUUGUCAGAUGUUUCTT against Trpm7 | 3.35 (active) |
| GGGCAUGUGGAUGACUGAUTT against Gnptg | 2.04 (active) |
| GCAAAGCCUUACCAUGUAATT against Ighg | 1.33 (inactive) |
| CGAUCAAAAAAAUCGUGUGTT against Cfap97 | 0.587 (inactive) |
| GCUUGGGUCAUAGGGAUGATT against Olfr1288 | -0.371 (inactive) |
| GGUCUCUGUUGCUUUGACUTT against Tgoln1 | 4.13 (active) |
| GGAGAGUGACAUCAUCGUATT against Obsl1 | -0.0139 (inactive) |
| GGAAAAGAUGCCUGUAUUUTT against Sgcd | -0.422 (inactive) |
| CCUUCACCUGGCUAUUAGATT against Kif12 | -0.14 (inactive) |
| CCUAGUACUUCGAAGAAAGTT against Tmem255a | -2.62 (active) |
| CCUUGGGACUGACUGUAAGTT against Ptrh2 | -0.887 (inactive) |
| GCUAUAUAAAGGCUGAGUATT against Emilin3 | -0.128 (inactive) |
| GGCAUUGGUGUUUCAUUAATT against Gpm6a | 1.2 (inactive) |
| GGCGUGUAUCUAUACACACTT against Glp1r | 3.1 (active) |
| CGCAUGCCUGUAAAAUAAATT against 2310057M21Rik | -1.37 (inactive) |
